Reference: PubChem BioAssay AID602350 (Broad Institute, 2012)
Entries with a potency or affinity are not part of this list. A number with no mark means an inactive call.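 Rule for the calls: active = absorbance falls by 30% or more versus neutral controls, with a potency fitted within twice the top valid dose; inconclusive = no clear call, values can overlap the other calls; inactive = change opposite to expected direction, plus the rest.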

Target: Protein disulfide-isomerase (Homo sapiens) (UniProt P07237)
Sequence (P07237 whole entry, looked up): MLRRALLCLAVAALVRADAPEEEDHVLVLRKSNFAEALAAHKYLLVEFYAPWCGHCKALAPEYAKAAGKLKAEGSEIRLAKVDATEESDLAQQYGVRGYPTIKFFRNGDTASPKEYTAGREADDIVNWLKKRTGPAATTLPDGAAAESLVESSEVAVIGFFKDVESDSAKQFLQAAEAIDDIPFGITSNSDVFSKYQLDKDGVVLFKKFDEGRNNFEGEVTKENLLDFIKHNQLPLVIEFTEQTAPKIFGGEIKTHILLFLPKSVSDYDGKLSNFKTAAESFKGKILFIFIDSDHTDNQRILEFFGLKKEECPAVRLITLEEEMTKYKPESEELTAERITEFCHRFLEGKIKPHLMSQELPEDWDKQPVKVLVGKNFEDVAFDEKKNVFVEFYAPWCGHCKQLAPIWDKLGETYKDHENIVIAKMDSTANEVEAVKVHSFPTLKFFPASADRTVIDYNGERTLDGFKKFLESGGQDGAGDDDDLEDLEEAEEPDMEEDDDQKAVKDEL
Assay: PDI inhibitors, insulin aggregation turbidity, dose response, biochemical, absorbance, cherry-picked samples (AID 602350);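 note: 0% = neutral controls and -100% = rutin hydrate positive control wells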
Conditions: recombinant PDI insulin aggregation, absorbance 650 nm, 90 min; series mostly up to 19.5 µM; activity change, negative = inhibition: at the top concentration

Structure (SMILES) | activity change, negative = inhibition
CC1(C)CC[C@]2(C(=O)O)CC[C@]3(C)C(=CC[C@@H]4[C@@]5(C)CC[C@H](O[C@@H]6O[C@H](C(=O)O)[C@@H](O)[C@H](O[C@@H]7OC[C@H](O)[C@H](O)[C@H]7O)[C@H]6O)C(C)(C)[C@@H]5CC[C@]43C)[C@@H]2C1 | 6.7%
CCOC(=O)c1c(CN2CCN(CCO)CC2)n(C)c2cc(Br)c(OC)cc12 | 6.16%
O=C1CC(C(=O)N2CCc3ccccc32)CN1c1ccc(F)cc1 (centres undefined) | 5.33%
COc1cc(CCC(=O)OCC(=O)Nc2cc(S(=O)(=O)N3CCOCC3)ccc2Cl)cc(OC)c1OC | 1.15%
O=C(CCS(=O)(=O)c1ccccc1)N(CCCN1CCOCC1)c1nc2ccccc2s1 | -17.5%
CC(=O)C1=C(O)C(=O)N(CCc2c[nH]c3ccccc23)C1c1cccc(O)c1 (centres undefined) | -15.4%
C[C@@H]1CN([C@@H](C)CO)C(=O)Cc2cc(NC(=O)Nc3ccccc3)ccc2O[C@H]1CN(C)Cc1ccccc1 | -19.9%
O=C(c1cc([N+](=O)[O-])ccc1N1CCOCC1)N1CCN(c2ccc([N+](=O)[O-])cc2)CC1 | 8.47%
Cc1cc(C)cc(OCC(=O)Nc2ccccc2C(=O)N2CCOCC2)c1 | 16%
CC(=O)OC1CCC2C3CCC4=C(CC(F)C(=O)C4)C3CCC12C (centres undefined) | -15%
COc1c(Br)cc(C(N)=O)cc1OCc1ccccc1 | 23%
Cn1nccc1C(=O)Nc1ccc(S(=O)(=O)N2CCCC2)cc1 | 3.68%
CC(=O)Oc1ccccc1C(=O)C=Cc1cccc([N+](=O)[O-])c1 | -11.6%
Cc1ccc(NC2(c3nnnn3CCOC(=O)Nc3ccc(Cl)cc3)CCCCC2)cc1 | -1.59% [at 21 µM]
CN(C)C(=O)CSc1nnc([C@H](Cc2ccccc2)NC(=O)OC(C)(C)C)o1 | 4.24%
CN(c1ccccc1)S(=O)(=O)c1cc(C(=O)N2CCN(c3ncccn3)CC2)ccc1Cl | 10.7%
O=C1C[C@H](c2ccc(O)cc2)Oc2cc(O[C@@H]3O[C@H](CO)[C@@H](O)[C@H](O)[C@H]3O)cc(O[C@@H]3O[C@H](CO)[C@@H](O)[C@H](O)[C@H]3O)c21 | -11.2%
CCN(CC(=O)Nc1ccc2c(c1)OCCO2)C(=O)CC1CCCC1 | 0.091%
C[C@H]1CN([C@@H](C)CO)C(=O)Cc2cc(NC(=O)Nc3ccccc3)ccc2O[C@@H]1CN(C)Cc1ccccc1 | -20.7%
CC[C@]12c3[nH]c4cc(-c5ccco5)ccc4c3CCN1C(=O)[C@@H](CC(=O)NCc1ccc(OC)c(OC)c1)C[C@@H]2C(=O)N1CCN(C(=O)C2CC2)CC1 | 12.2%

Structure (SMILES) | activity change, negative = inhibition
O=C(c1ccc(S(=O)(=O)N2CCCCC2)cc1)N1CCN(Cc2ccc3c(c2)OCO3)CC1 | 33%
CC(C)c1ccc(/C=N/NC(=O)c2ccc(-n3cnnn3)cc2)cc1 | 12.5%
Cc1ccc2c(=O)n3c(nc2c1)C(Cc1ccc(O)cc1)NC(=O)c1cccnc1-3 (centres undefined) | -11.4%
C[C@H](CO)N1C[C@H](C)[C@H](CN(C)Cc2ccc(Oc3ccccc3)cc2)Oc2c(NS(C)(=O)=O)cccc2C1=O | -27%
CCOC(=O)C1(CCOc2ccccc2)CCN(Cc2ccc(OC)cc2)CC1 | 0.844%
COc1cccc(NC(=O)CN(C)C(=O)/C=C/c2cc(OC)ccc2OC)c1 | -3.63%
CC(=O)NC(Cc1c[nH]c2ccccc12)C(=O)OCC(=O)N1CCN(S(=O)(=O)c2ccc(Cl)cc2)CC1 (centres undefined) | -12.7%
COc1ccc(CN(C)C[C@@H]2Oc3ccc(NC(=O)Nc4ccccc4)cc3CC(=O)N([C@H](C)CO)C[C@@H]2C)cc1 | -17.1%
O=C(Cn1nnc2ccccc21)OCC(=O)c1ccccc1 | 13.7%
Cc1cc(NC(=O)CSc2[nH]c(=O)cc(C(F)(F)F)c2C#N)no1 | -0.235%
Cc1noc(C)c1S(=O)(=O)Nc1ccc2c(c1)CC(=O)N([C@H](C)CO)C[C@H](C)[C@H](CN(C)S(C)(=O)=O)O2 | 0.398%
O=C(CCc1nc(-c2ccccc2F)no1)Nc1ccc(Oc2ccccc2)cc1 | 2.1%
CC(=O)Nc1cccc(NC(=O)CCc2ccccc2)c1 | 0.278%
O=C(Nc1nc2ccccc2s1)c1cccc(S(=O)(=O)N2CCc3ccccc32)c1 | -4.05%
CCC(=O)Nc1ccc(-c2cc3ccccc3oc2=O)cc1 | 17% [at 6.8 µM]
COc1ccc(S(=O)(=O)NC(C)C(=O)Nc2ccccc2F)cc1 (centres undefined) | -0.01%
O=C(OCc1ccc(-c2ccccc2)cc1)c1cccc(O)c1 | -12%
CCOC(=O)C1(CCOc2ccccc2)CCN(Cc2ccc(C(=O)OC)cc2)CC1 | 0.786%
COCC(=O)N(C)C1(c2nnnn2CCOC(=O)Nc2ccc(Cl)cc2)CCCC1 | 20.2%
